# Measurements: the supplement of paper PMC13380429
# Tested on: Vero E6 infected with SARS-CoV-2
# Test: inhibition of SARS-CoV-2 cytopathic effect; higher = more antiviral protection, active = above 15
# Conditions: 1 nM; 48 h
row,Compound,inhibition of SARS-CoV-2 cytopathic effect
1,O=Nc1c(-c2c(O)[nH]c3cc(Br)ccc23)[nH]c2ccccc12 [GSK-3-inhibitor-IX],-0.14% (inactive)
2,O=c1[nH]c2ccccc2c(=O)n1CCCN1CCN(c2ccccc2)CC1 [pelanserin],0.03% (inactive)
3,C[C@]12C=CC(=O)C=C1CC[C@@H]1[C@@H]2[C@@H](O)C[C@@]2(C)[C@H]1CC[C@]2(O)C(=O)COC(=O)CCC(=O)O [prednisolone-hemisuccinate],-1.49% (inactive)
4,CC(O)(P(=O)(O)O)P(=O)(O)O [etidronic-acid],0.67% (inactive)
5,COC(=O)[C@@]12OC[C@]34[C@H]([C@@H](O)[C@@H]1O)[C@@]1(C)CC(=O)C(O)=C(C)[C@@H]1C[C@H]3OC(=O)[C@H](OC(=O)/C=C(\C)C(C)C)[C@@H]24 [bruceantin],1.48% (inactive)
6,COc1cn(-c2ccc(-n3cccn3)cc2F)nc(-c2ccnn2-c2ccccc2)c1=O,1.53% (inactive)
7,O=C(O)c1ccc2nc(-c3cc(Cl)cc(Cl)c3)oc2c1 [tafamidis-meglumine],-0.14% (inactive)
8,CC(C)NC[C@@H](O)COc1ccccc1-n1cccc1 (racemic) [isamoltane],1.05% (inactive)
9,O=c1ccc2ccc(OCCCCN3CCN(c4cccc5sccc45)CC3)cc2[nH]1 [brexpiprazole],-0.6% (inactive)
10,COC(=O)Nc1nc2cc(C(=O)c3ccc(F)cc3)ccc2[nH]1 [flubendazole],-1.07% (inactive)
11,CC1CCN(C(c2ccc(F)cc2)c2ccc(C(C)C(=O)O)cc2-c2ccc(C(F)(F)F)cc2)CC1 (stereo not drawn),3.01% (inactive)
12,O=C(O)c1c(Sc2ccccc2)c2cc(Cl)ccc2n1Cc1ccc(Cl)cc1,1.19% (inactive)
13,O=C(COP(=O)(O)O)[C@@H](O)[C@H](O)[C@H](O)COP(=O)(O)O [fosfructose],-6.09% (inactive)
14,COc1cc(-n2cnc3cc(-c4ccc(Cl)cc4)sc3c2=O)ccc1OCCN1CCCC1,-1.24% (inactive)
15,CN(C)Cc1ccc(S(=O)(=O)n2ccc(/C=C/C(=O)NO)c2)cc1 [resminostat],0.52% (inactive)
16,CN=C(N)NCCC[C@H](N)C(=O)O [L-monomethylarginine],-0.78% (inactive)
17,c1ccc(-c2ccc(C(c3ccccc3)n3ccnc3)cc2)cc1 (stereo not drawn) [bifonazole],3.05% (inactive)

row,Compound,inhibition of SARS-CoV-2 cytopathic effect
1,CC/C=C\C/C=C\C/C=C\C/C=C\C/C=C\C/C=C\CCC(=O)OCC [doconexent-ethyl-ester],-1.67% (inactive)
2,O=S(=O)(c1cccc2cnccc12)N1CCCNCC1 [fasudil],-2.19% (inactive)
3,CN1C(=O)C[C@@H](C(=O)N[C@@H](Cc2c[nH]cn2)C(=O)N2CCC[C@H]2C(N)=O)NC1=O [taltirelin],1.73% (inactive)
4,CCC1(CC)C(=O)C=CNC1=O [pyrithyldione],1.54% (inactive)
5,O=c1c(-c2ccc(O)cc2)coc2cc(O)cc(O)c12 [genistein],-1.79% (inactive)
6,COc1cc(Br)c(S(=O)(=O)Nc2ccc(Cl)c(O[C@@H]3CCN(C)C3)c2)cc1OC,1.45% (inactive)
7,CCCSc1ccc2[nH]c(NC(=O)OC)nc2c1 [albendazole],3.38% (inactive)
8,N#C/C(=C\c1ccc(O)c(O)c1)C(=O)NCCCc1ccccc1,-2.32% (inactive)
9,CCOC(=O)c1ccc(N(C)c2csc(-c3ccccc3)n2)cc1 [neuropathiazol],-0.18% (inactive)
10,CC(C)NC(=N)NC(=N)Nc1ccc(Cl)cc1 [proguanil],-0.7% (inactive)
11,c1ccc2c(Oc3nc(Nc4ccc(N5CCOCC5)cc4)c4ncn(C5CCCCC5)c4n3)cccc2c1 [purmorphamine],0.27% (inactive)
12,O=C1NCN(c2ccccc2)C12CCN(CCCC(c1ccc(F)cc1)c1ccc(F)cc1)CC2 [fluspirilene],0.39% (inactive)
13,CC(C)Oc1ccc2c(=O)c3cc(C(=O)O)ccc3oc2c1,-2.35% (inactive)
14,COc1ccc(-c2nc(-c3ccc(-c4cccc(Cl)c4)o3)[nH]c2-c2ccc(OC)cc2)cc1 [neurodazine],0.83% (inactive)
15,C[C@@H](N)c1ccc(C(=O)Nc2ccnc3[nH]ccc23)cc1,0.69% (inactive)
16,CC1CCN(CCCC(=O)c2ccc(F)cc2)CC1 [melperone],1.03% (inactive)
